# Assay outcomes as filed in PubChem.
# The list is not random: actives were taken first. Their share in the collection is about 2.2%.
# M1 PAM parental: M1 PAM counterscreen hit in parental CHO-K1 cells; actives 0.02% (n = 360,000); ATP EC20, Fluo-8 calcium fluorescence; 0% at ATP EC20, 100% at ATP max; activation, % at 3 µM;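 active means activation above the run cutoff, the mean activation of all test compounds plus 3 SD, cut at about 40% in these data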;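 further: peak over basal fluorescence ratio in a 140 s read after ATP addition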
# CHO-K1 Ca antag: nonselective inhibitor or artifact in parental CHO-K1 cells | ATP-induced calcium, Fluo-8 fluorescence | inhibition, % at 3 µM | actives 0.6% (n = 360,000) | AID 602250;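 active means inhibition above a per-plate cutoff, the plate's mean sample inhibition plus 3 SD, cut at about 24% in these data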;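 further: 0% = DMSO plus EC80 ATP and 100% = DMSO alone without ATP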
# NTR1 agonist: agonists of human neurotensin receptor NTR1; P30989; activation, % at 20 µM; actives 0.17% (n = 330,000); NTR1-U2OS beta-arrestin-GFP spot imaging, agonist mode;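 active means activation at or above 40% of the spot to cytoplasm intensity ratio, with at least 20 cells analyzed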;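 further: 0% = DMSO without peptide and 100% = 100 nM NTR1 peptide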
# ANO1 block: blocks the mouse calcium-activated chloride channel TMEM16A. Q8BHY3. HEK293 TMEM16A/YFP iodide influx fluorescence, ionomycin. normalized B-score (activity score, 25-100; higher = stronger inhibition) at 10 µM. actives 1.2% (n = 310,000). AID 588511;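 active means ratio plate-corrected score three or more library SD toward inhibition, starting fluorescence score within five deviations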;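 further: score derived from kinetic fluorescence span divided by baseline fluorescence per well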
# M1 ag parental: counter-screen for M1 agonists: effect in parental CHO-K1 cells; Fluo-8 calcium fluorescence; scaled to maximal ATP response, vehicle zero; activation, % at 3 µM; actives 0.48% (n = 360,000); AID 602248; in the data active means activation above about 15%;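 further: untransfected CHO-K1 host cells lacking M1 receptor as counterscreen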
# ANO1 activ: activators or potentiators of mouse TMEM16A chloride channel; HEK293 TMEM16A/YFP-H148Q/I152L, iodide quench fluorescence; hits give low values; AID 623877; B-score at 10 µM; actives 0.3% (n = 340,000); Q8BHY3;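 active means fluorescence-ratio B-score plate-corrected deviation score at least 3 library SD below zero, with starting fluorescence score within 5 deviations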;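 further: channel opened by trigger with iodide after compound preincubation; score built on the fluorescence ratio of max minus min over baseline; more negative score means more quench and so TMEM16A activation or potentiation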
# The depositor's hits bear a star; i = inactive; · = not tested or not shown; ! = not active in a repeat.
SMILES,M1 PAM parental,CHO-K1 Ca antag,NTR1 agonist,ANO1 block,M1 ag parental,ANO1 activ
CCN(C1CCCCC1)S(=O)(=O)c1ccc(S(=O)(=O)NCCc2ccncc2)cc1,19,-9,0,i,5,i
O=C1c2ccc(Oc3ccc([N+](=O)[O-])cc3)cc2C(=O)N1CCO,14,-8,-1,i,17*,i
Cc1ccc(N2C(=O)CC(NNc3nc4ccccc4s3)C2=O)cc1 (stereo unspecified),15,11,-1,i,17*,i
O=C(Oc1ccc2cc(Br)ccc2c1)N1CCCCCC1,·,·,10,100*,·,·
COc1cccc(C(=O)/C=C2\Sc3ccccc3N2C)c1,-11,24*,1,i,0,i
CC(Sc1nnc(-c2cccs2)n1-c1ccccc1)C(=O)NCc1ccc2c(c1)OCO2 (stereo unspecified),-8,24*,2,i,0,i
O=C1CCC(=O)c2ccc3c4c(ccc1c24)CC3,3,-5,·,·,0,i
Nc1c(C(=O)NCc2ccc3c(c2)OCO3)nnn1Cc1ccc(Br)cc1,19,-3,4,i,18*,i
NC(=O)c1ccsc1NC(=O)COC(=O)CCOc1ccccc1,-13,2,6,i,17*,i
COc1ccc(C(C)(NC(C)=O)c2nc(-c3ccncc3)cs2)cc1 (stereo unspecified),11,-8,·,·,1,·
CCN(C(=O)c1cnc(N2CCN(c3ncccn3)CC2)c2ccccc12)c1cccc(Cl)c1,12,2,10,100*,2,i
COc1ccc(NC(=O)CN2CCN(c3ccccc3)CC2)cc1,3,5,4,i,0,i
CCN(CC)CCOC(=O)c1ccc(NC(=O)c2ccc(Cl)c(S(=O)(=O)N3CCCCCC3)c2)cc1,-6,4,16,25*,2,i
C[C@@H]1CN([C@H](C)CO)C(=O)CCCn2nncc2CO[C@H]1CN(C)C(=O)c1ccncc1,4,2,·,·,0,·
COc1ccc(C(=O)Nc2c3c(nn2-c2ccc([N+](=O)[O-])cc2)CS(=O)(=O)C3)cc1,1,8,-2,i,18*,i
CCCc1cc(C(=O)Cc2ccc(F)cc2)c(O)cc1O,18,-15,8,100*,3,i
C[C@H](CO)N1C[C@H](C)[C@@H](CN(C)C(=O)Nc2ccc(C(F)(F)F)cc2)Oc2c(NS(=O)(=O)c3cn(C)cn3)cccc2C1=O,-18,9,0,·,0,i
Cc1nnc(SCc2cc(=O)n3[nH]cnc3n2)s1,-7,25*,-2,i,0,i
CCOC(=O)c1c(-c2ccccc2Cl)cn2ccccc12,10,100*,-2,i,1,i
O=C(O)c1ccc(NC2(C(=O)O)CCCC2)cc1,11,-19,·,·,0,i
CCC1OC(C)Cc2[nH][nH]c(=O)c21 (stereo unspecified),25,-18,·,·,1,·
NC(=O)c1ccsc1NC(=O)COC(=O)CCCOc1ccccc1,-3,17,1,·,14,i
COC(=O)C1=C(N)Oc2cc(C)n(Cc3ccncc3)c(=O)c2C1c1cccnc1 (stereo unspecified),5,-6,-1,i,0,-15*
CCCCn1c(NC(=O)CC)c(C#N)c2nc3ccccc3nc21,7,0,2,i,0,i
CCCCOc1ccc(S(=O)(=O)n2c(C)nc3ccccc32)cc1,10,-1,1,25*,0,i
SMILES,M1 PAM parental,CHO-K1 Ca antag,NTR1 agonist,ANO1 block,M1 ag parental,ANO1 activ
S=C(NCCc1ccccc1)N1CCC2CC1c1cc(-c3ccc4c(c3)OCO4)ccc12 (stereo unspecified),16,8,·,·,0,·
CN(CC1COc2ccccc2O1)C(=O)c1cccc(S(=O)(=O)N2CCCC2)c1 (stereo unspecified),15,-10,0,·,2,i
S=C(NCCCc1ccccc1)Nc1ccc(Cl)cc1,2,22,5,100*,10,-6.3*
CC(=O)Nc1ccc(Sc2ncccc2C(=O)Nc2ccc(F)cc2)cn1,-15,12,3,i,37*,i
COC(=O)CSc1nnc(-c2cnccn2)n1C,8,4,0,i,1,i
Cc1ccc(S(=O)(=O)NC(=O)c2ccc(-c3ccc(C)c4ccccc34)o2)cc1,7,7,-4,25*,0,i
CC1(C(=O)Nc2cccc3ncccc23)CCN1C(=O)Cc1ccc(-c2ccccc2)cc1 (stereo unspecified),8,-6,·,·,6,·
N#C/C(=C(/O)COc1ccccc1)c1nc2ccccc2s1,17,-2,2,i,3,i
CCOC(=O)c1sc(SC)c2c1CCC/C2=N/OC,16,-4,2,i,3,i
COc1ccc(Br)c(C(=O)N2CCCC2(C)C(=O)NCC(C)C)c1 (stereo unspecified),-16,27*,·,·,-1,·
CSc1ccc2c(c1)C(N1CCN(C)CC1)Cc1ccccc1S2 (stereo unspecified),0,11,7,i,15*!,i
[N-]=[N+]=NC(c1ccccc1)C(NC(=O)c1cc(C(F)(F)F)cc(C(F)(F)F)c1)c1ccccc1 (stereo unspecified),7,5,·,·,4,·
N#Cc1ccc(Oc2ccc(C#N)c(C#N)c2)cc1C#N,9,-13,·,·,1,i
Cc1cc(N=Nc2ccccc2)cc(C)c1NC(=O)C(F)(F)F,19,-22,·,·,0,i
COc1ccc(C2c3cc(OC)c(OC)cc3CCN2C(=O)c2ccccc2)cc1OC (stereo unspecified),4,0,-1,i,0,i
CCCNC(=O)C1(C)CCCN(Cc2ccc(Cl)cc2)C1 (stereo unspecified),-12,22,·,·,0,·
Cc1ccc(C(=O)NCc2ccc3c(c2)OCO3)cc1C,1,-12,-1,i,0,i
Cc1noc(/C=C/c2ccco2)c1S(=O)(=O)N1CCC(C(=O)NC(C)c2ccccc2)CC1 (stereo unspecified),-3,23,-1,i,0,i
CCOC(=O)c1c(-c2cccc([N+](=O)[O-])c2)cn2ccccc12,15,-7,3,i,1,i
Cc1ccc(N2C(=O)C3CCCN3C2=S)cc1 (stereo unspecified),1,-9,-1,i,1,i
